Rows were chosen to be rich in hits. Some 1.2% of all compounds tested hit in one or more screens of this group.
Avidin fluor = green autofluorescence of compounds with avidin beads – biophysical, 488/530 nm, flow cytometry, artefact control, profiling panel; compound fluorescence 488/530 nm; hits give high values; fluorescence (KMESF) at 10 µM; 220,000 compounds, 0.38% hits; in the data active = fluorescence above about 47
RGS4-Gao reg = modulators of RGS4 binding to Galphao, primary screen, biochemical, multiplexed bead flow cytometry | Guanine nucleotide-binding protein G(o) subunit alpha (Homo sapiens), P09471 | actives lie on both sides | binding response (% of control), % at 10 µM | 220,000 compounds, 0.33% hits | AID 1415, 2008; in the data active = binding response below about 49% or above about 150%; inactive = in between;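 note: fluorescent Galphao activated with aluminum fluoride binding bead-coupled RGS4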
Target sequence (P09471 whole entry, looked up): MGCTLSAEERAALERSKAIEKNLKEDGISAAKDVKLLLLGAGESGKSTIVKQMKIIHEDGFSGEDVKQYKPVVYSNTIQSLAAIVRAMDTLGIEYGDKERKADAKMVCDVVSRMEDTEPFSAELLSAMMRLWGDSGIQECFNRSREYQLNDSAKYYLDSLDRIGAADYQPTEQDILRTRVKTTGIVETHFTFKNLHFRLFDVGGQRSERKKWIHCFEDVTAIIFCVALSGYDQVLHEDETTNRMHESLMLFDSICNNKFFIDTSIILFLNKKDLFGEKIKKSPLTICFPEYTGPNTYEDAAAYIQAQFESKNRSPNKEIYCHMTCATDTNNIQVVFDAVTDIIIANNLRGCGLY
RGS7-Gao reg = RGS7-Galphao binding modulators, primary screen, biochemical, multiplexed bead flow cytometry | binding response (% of control), % at 10 µM | Guanine nucleotide-binding protein G(o) subunit alpha (Homo sapiens), P09471 | 220,000 compounds, 0.35% hits | AID 1439, 2008 | actives lie on both sides; in the data active = binding response below about 49% or above about 150%;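 note: fluorescent Galphao held in activated GDP-AlF4 state binding bead-coupled RGS7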
RGS8-Gao = RGS8-Galphao binding modulators, primary screen, biochemical, multiplexed bead flow cytometry; response (percent of control binding), % at 10 µM; Guanine nucleotide-binding protein G(o) subunit alpha (Homo sapiens), P09471; actives lie on both sides; 220,000 compounds, 0.34% hits; in the data active = response below about 60% or above about 140%; inactive = in between;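 note: Galphao activated as the GDP aluminium fluoride complex binding bead-coupled RGS8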
RGS16-Gao = modulators of RGS16 binding to Galphao, primary screen, biochemical, human proteins, multiplexed bead flow cytometry. binding response (% of control), % at 10 µM. AID 1441, 2008. Regulator of G-protein signaling 16 (Homo sapiens) + Guanine nucleotide-binding protein …. bead-based flow cytometry RGS16-Galphao binding, fluorescence; actives lie on both sides. 220,000 compounds, 0.38% hits;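 note: Galphao activated by GDP with aluminum fluoride before binding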
Target sequence (O15492 whole entry, looked up): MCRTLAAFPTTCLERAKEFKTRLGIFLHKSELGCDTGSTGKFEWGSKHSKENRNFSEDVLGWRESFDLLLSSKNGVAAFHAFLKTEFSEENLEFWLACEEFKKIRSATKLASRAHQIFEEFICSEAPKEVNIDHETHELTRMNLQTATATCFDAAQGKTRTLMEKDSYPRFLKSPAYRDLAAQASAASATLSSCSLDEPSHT
Target sequence (P09471 whole entry, looked up): as the sequence (P09471 whole entry, looked up) above
GSH fluor = compound fluorescence on glutathione beads, profiling panel, artefact control, biophysical, 488/530 nm, flow cytometry | GSH beads flow cytometry, compound fluorescence 488/530 nm; hits give high values | fluorescence (KMESF) at 10 µM | 190,000 compounds, 0.25% hits; in the data active = fluorescence above about 89;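 note: glutathione beads carrying GST-tagged Bcl family fusion proteins plus one bare bead set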
RGS-Gao = modulators of RGS–Galpha-o binding, primary screen, biochemical, multiplexed beads, flow cytometry, RGS4/7/8/16/19; AID 1504, 2009; shares compounds with RGS16-Gao; 1,600 compounds, 99% hits; RGS4–Galpha-o binding response, % at 10 µM; multiplexed bead flow cytometry;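 note: fluorescently labeled Galpha-o bound to GDP with aluminium fluoride binding biotinylated RGS beads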
Biotin-avidin = disruption of biotin probe capture by avidin, counter-screen for RGS protein interaction modulators, biochemical, flow cytometry, bead-based; inhibition, % at 10 µM; 1,700 tested, under 10 active; shares compounds with RGS16-Gao; streptavidin beads, fluorescein-biotin binding;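 active = inhibition above 50%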;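 note: median green fluorescence of gated singlet beads compared with DMSO control wells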
RGS8-Gao confirm = RGS8-Galphao binding modulators, confirmation, biochemical, multiplexed bead flow cytometry, single concentration | shares compounds with RGS16-Gao | bead-based flow cytometry RGS8-Galphao binding, fluorescence; actives lie on both sides | binding response (% of control), % at 10 µM | 1,700 compounds, 3% hits | AID 1836, 2009; in the data active = binding response below about 72% or above about 130%; inactive = in between;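 note: Galphao activated as GDP AlF4 complex before binding bead RGS8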
RGS7-Gao confirm = RGS7-Galphao binding modulators, confirmation, biochemical, multiplexed bead flow cytometry, single concentration. shares compounds with RGS16-Gao. bead-based flow cytometry RGS7-Galphao binding; actives lie on both sides. response (percent of control binding), % at 10 µM. 1,700 compounds, 7.8% hits; in the data active = response below about 75% or above about 130%; inactive = in between;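 note: fluorescent Galphao activated with GDP and aluminum fluoride binding bead-coupled RGS7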
RGS16-Gao conf = modulators of RGS16-Galphao protein binding, confirmation, biochemical, single concentration, multiplexed bead flow cytometry; shares compounds with RGS16-Gao; bead-based flow cytometry; actives lie on both sides; response (% of control binding), % at 10 µM; 1,700 compounds, 4% hits; in the data active = response below about 74% or above about 130%; inactive = in between;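 note: Galphao activated as the GDP aluminium fluoride complex binding bead-coupled RGS16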
RGS4-Gao single = modulators of RGS4-Galphao protein binding, confirmation, biochemical, single concentration, multiplexed bead flow cytometry | shares compounds with RGS16-Gao | actives lie on both sides | binding response (% of control), % at 10 µM | 1,700 compounds, 4% hits; in the data active = binding response below about 74% or above about 130%; inactive = in between
RGS19-Gao conf = regulators of RGS19-Galphao binding, confirmation, biochemical, single point, multiplexed bead flow cytometry; bead-based flow cytometry RGS19-Galphao binding; actives lie on both sides; response (percent of control binding), % at 10 µM; 1,700 compounds, 5% hits; shares compounds with RGS16-Gao; in the data active = response below about 50% or above about 160%; inactive = in between
Hits are given with their value; - = inactive; ? = inconclusive; . = no result given; [ ] = remark or other dose. Unless noted, the rule behind the calls is not given here.

SMILES | Avidin fluor | RGS4-Gao reg | RGS7-Gao reg | RGS8-Gao | RGS16-Gao | GSH fluor | RGS-Gao | Biotin-avidin | RGS8-Gao confirm | RGS7-Gao confirm | RGS16-Gao conf | RGS4-Gao single | RGS19-Gao conf
CSc1nc(N(C)C)nc(N2CC(=O)N(CCNS(=O)(=O)c3ccc(C)cc3)C2=N)n1 | - | - | - | - | - | - | . | . | . | . | . | . | .
COc1ccc(N2CCN(C(c3cc4cc(C)ccc4[nH]c3=O)c3nnnn3Cc3ccccc3)CC2)cc1 (configuration not stated) | . | . | . | . | . | - | . | - | - | - | - | - | -
COc1ccc(S(=O)(=O)N(CC(=O)N2CCOCC2)Cc2ccccc2)cc1 | 230 | - | 217.0[activator] | - | - | - | 119.4 | - | - | - | - | - | -
Cn1cc(-c2nnnn2-c2ccc(Cl)cc2)c(=O)c2ccccc21 | - | - | - | 143.7[activator] | - | - | 129.7 | - | - | - | - | - | -
Cn1c(=O)cc(Nc2ccccc2)c2c(=O)n(-c3ccccc3)c(=O)n(-c3ccccc3)c21 | - | - | ? | - | - | . | . | . | . | . | . | . | .
COc1ccccc1N1CCN(C(=O)CSc2nc(N)cc(=O)[nH]2)CC1 | 201 | - | 277[activator] | - | - | - | 88 | - | - | - | - | - | -
N#C/C(=C\c1ccc(N2CCCCC2)o1)C(N)=O | - | - | - | - | - | - | . | . | . | . | . | . | .
CC(C)OP(=O)(c1ccc(N(C)C)cc1)C(O)c1ccccc1 (configuration not stated) | - | - | - | - | - | - | . | . | . | . | . | . | .
O=S(=O)(Cc1ccc(Cl)cc1)N1CCN(Cc2ccc3c(c2)OCO3)CC1 | - | - | ? | - | - | . | . | . | . | . | . | . | .
COc1cccc(N2CCN(CC(=O)NCc3cccs3)CC2)c1 | . | . | . | . | . | - | . | - | - | - | - | - | -
COc1ccc(OCC(=O)N2CCN(S(=O)(=O)c3ccc(Cl)cc3)CC2)cc1 | - | - | - | 151.8[activator] | - | - | 116.3 | - | - | - | - | - | -
NNc1ncnc2scc(-c3ccc(Cl)cc3)c12 | - | - | - | 148.7[activator] | - | - | 137.9 | - | - | - | - | - | -
Cc1ccccc1NC(=O)COC(=O)c1cc(=O)c2ccccc2o1 | - | 40.8 | 37.0 | 48.2 | - | - | . | - | - | - | - | - | -
O=S(=O)(NC(=S)NC1CCCCC1)c1ccc(Br)cc1 | - | - | - | - | - | - | . | . | . | . | . | . | .
O=S(=O)(Nc1ccccc1)c1ccc2c(c1)CCO2 | - | - | ? | - | - | . | . | . | . | . | . | . | .
CCOc1ccc2nc(Nc3nc(CSc4nnnn4-c4ccccc4)cc(=O)[nH]3)nc(C)c2c1 | - | - | - | - | - | - | . | . | . | . | . | . | .
CCOc1ccc(N=C(NC#N)SCC(=O)NC2CC2)cc1 | - | - | - | - | - | - | . | . | . | . | . | . | .
O=C(NCc1ccco1)c1ccc(S(=O)(=O)N2CCCc3ccccc32)cc1 | - | - | - | - | -44 | - | 80 | . | . | . | . | . | .
Cc1ccc(N=Nc2ccc(O)c3ncccc23)cc1 | - | - | - | - | 10.1 | - | 67.8 | - | - | - | - | - | -
O=C(NCc1ccc2c(c1)OCO2)NC12CC3CC(CC(C3)C1)C2 | - | - | - | 149[activator] | - | - | 136 | - | - | - | - | - | 223[activator]
COc1cc(C)c(NC(=S)Nc2ccc(Cl)c(Cl)c2)cc1OC | - | - | - | - | - | - | . | . | . | . | . | . | .
CCN(CC)CC(=O)n1c2c(c3ccccc31)CCCC2 | - | - | - | - | -99.6 | - | 81.1 | - | - | - | - | - | -
O=C(O)CC1COc2ccccc2N1C(=O)c1ccccc1Cl (configuration not stated) | - | - | - | - | - | - | . | . | . | . | . | . | .
Cc1cc(NC(=O)c2ccccc2-c2ccccc2)ccc1Br | - | - | - | - | 226[activator] | - | 108 | - | - | - | - | - | -
Cc1onc(-c2ccccc2Cl)c1C(=O)Nc1nn[nH]n1 | - | 47 | - | 53 | - | - | . | - | - | - | - | - | -
SMILES | Avidin fluor | RGS4-Gao reg | RGS7-Gao reg | RGS8-Gao | RGS16-Gao | GSH fluor | RGS-Gao | Biotin-avidin | RGS8-Gao confirm | RGS7-Gao confirm | RGS16-Gao conf | RGS4-Gao single | RGS19-Gao conf
CCCc1ccc(C(=O)NC(=O)c2ccccc2O)cc1 | - | 33 | ? | 53 | - | . | . | - | - | - | - | - | -
COc1cccc(N2CCN(CC(=O)c3c(C)[nH]c4ccccc34)CC2)c1 | - | 22 | 17 | 15 | 15 | - | . | - | - | - | - | - | -
CCc1ccc(CCC(=O)Nc2nnc(C)s2)o1 | - | - | - | - | - | - | . | . | . | . | . | . | .
COc1ccc(C2/C(=C(\O)c3ccc4c(c3)OCCO4)C(=O)C(=O)N2Cc2ccco2)c(OC)c1 (configuration not stated) | - | - | - | - | - | 122 | . | . | . | . | . | . | .
Cc1ccc(C)c(N2CN(Cc3cccnc3)CNC2=S)c1 | - | - | - | - | 21 | - | 93 | - | - | - | - | - | -
CCS(=O)(=O)c1cc([N+](=O)[O-])c(Sc2ccccc2NC(C)=O)s1 | - | 17.2 | ? | 20.7 | 9.3 | . | . | - | 63.2 | - | 57.6 | - | 10.3
N/N=C/C(=N\Nc1ccc(Cl)cc1)C(=O)c1ccncc1 | - | - | ? | - | - | . | . | . | . | . | . | . | .

Assay outcomes from PubChem BioAssay.
